Data from the supplement of paper PMC13380429.
Values without a mark were called inactive.

What follows are molecules tested on Vero E6 infected with SARS-CoV-2 (assay: SARS-CoV-2 infection rate relative to infected DMSO; higher = more infection, active = 60 or less). Conditions: 24 h.

Structure (SMILES) | SARS-CoV-2 infection rate [%]
Cc1onc(-c2c(Cl)cccc2Cl)c1C(=O)N[C@@H]1C(=O)N2[C@@H]1SC(C)(C)[C@@H]2C(=O)O [dicloxacillin] (10 µM) | 115
CCCCCNCC(N)=O [milacemide] (10 µM) | 99
O=C(O)c1cc(O)c2c(c1)C(=O)c1cccc(O)c1C2=O [rhein] (10 µM) | 99.5
Cn1cc(-c2cnn3c(N)c(Br)c([C@@H]4CCCNC4)nc23)cn1 (10 µM) | 82
CCc1cc(/C(C)=N/OCc2ccc(C3CCCCC3)c(C(F)(F)F)c2)ccc1CN1CC(C(=O)O)C1 [siponimod] (10 µM) | 100
CCN(C(C)=O)c1cccc(-c2ccnc3c(C#N)cnn23)c1 (10 µM) | 98.5
CCC(=O)NS(=O)(=O)c1ccc(-c2c(-c3ccccc3)noc2C)cc1 [parecoxib] (10 µM) | 106
CC(C)CN(C[C@@H](OP(=O)(O)O)[C@H](Cc1ccccc1)NC(=O)O[C@H]1CCOC1)S(=O)(=O)c1ccc(N)cc1 [fosamprenavir] (10 µM) | 109
Cc1cc(O)cc2c1O[C@](C)(CCC[C@H](C)CCC[C@H](C)CCCC(C)C)CC2 [D-delta-tocopherol] (10 µM) | 112
O=c1c2ccccc2[se]n1-c1ccccc1 [ebselen] (10 µM) | 84
CC(C)Nc1cccnc1N1CCN(C(=O)c2cc3cc(NS(C)(=O)=O)ccc3[nH]2)CC1 [delavirdine] (10 µM) | 110
N#Cc1cnc2cnc(NCc3cccnc3)cc2c1Nc1ccc(F)c(Cl)c1 (10 µM) | 102
CC[C@H](C)C(=O)O[C@H]1C[C@H](O)C=C2C=C[C@H](C)[C@H](CC[C@@H](O)C[C@@H](O)CC(=O)O)[C@H]21 (10 µM) | 106
COC(=O)/C=C/C(=O)OCCN1C(=O)CCC1=O [diroximel-fumarate] (10 µM) | 101
CN(C)CCCSC(=N)N [dimaprit] (10 µM) | 94.5
O=C(c1ccc(Cl)o1)N1CC2CNCC2C1 (stereo not given) (10 µM) | 105
Cc1cnc(Nc2ccc(N3CCN(C)CC3)cc2)nc1Nc1cccc(S(=O)(=O)NC(C)(C)C)c1 (0.833333 µM) | 122
CC(C)C1=C2[C@H]3CC[C@@H]4[C@@]5(C)CC[C@H](OC(=O)CC(C)(C)C(=O)O)C(C)(C)[C@@H]5CC[C@@]4(C)[C@]3(C)CC[C@@]2([C@@H](O)CN(CCN(C)C)Cc2ccc(Cl)cc2)CC1=O (10 µM) | 96
COc1ccc(S(=O)(=O)Nc2c(C)cc(C)cc2C)cc1 (10 µM) | 80.5
NS(=O)(=O)c1cc2c(cc1C(F)(F)F)NCNS2(=O)=O [hydroflumethiazide] (10 µM) | 112

Structure (SMILES) | SARS-CoV-2 infection rate [%]
CC(C)N(CCCNC(=O)Nc1ccc(C(C)(C)C)cc1)C[C@H]1O[C@@H](n2ccc3c(N)ncnc32)[C@H](O)[C@@H]1O (10 µM) | 108
Cc1ccc(Cl)c(Nc2ccccc2C(=O)O)c1Cl [meclofenamic-acid] (10 µM) | 108
Cc1ccc(CNc2ncnc3ccc(-c4ccc(CO)o4)cc23)o1 (10 µM) | 106
CC1=C(CCC(=O)O)c2cc3[nH]c(cc4nc(cc5[nH]c(cc1n2)c(C)c5C(C)O)C(C)=C4C(C)O)c(C)c3CCC(=O)O (stereo not given) [hematoporphyrin] (10 µM) | 116
O=C(Nc1ccc([N+](=O)[O-])cc1O)Nc1ccccc1Br (0.833333 µM) | 103
CCCc1cc(C)[nH]c(=O)c1CNC(=O)c1cc(-c2ccc(N3CCN(C(C)C)CC3)nc2)cc2c1cnn2C(C)C (10 µM) | 110
CC(=N)NCc1cccc(CN)c1 (10 µM) | 107
C[C@@H]1CN([C@H]2CC[C@](C#N)(c3ccc(F)cc3)CC2)CC[C@]1(C(=O)O)c1ccccc1 [levocabastine] (10 µM) | 112
O=C1Nc2ccc(Cl)c3c2C1(CCCCN1CC=C(c2ccc(Cl)cc2)CC1)CCC3 (stereo not given) (0.833333 µM) | 106
O=C(O)COc1cccc(CN(Cc2ccc(-n3cccn3)cc2)S(=O)(=O)c2cccnc2)c1 [taprenepag] (10 µM) | 100
CC1(C)O[C@@H]2C[C@H]3[C@@H]4CCC5=CC(=O)C=C[C@]5(C)[C@@]4(F)[C@@H](O)C[C@]3(C)[C@]2(C(=O)CO)O1 (10 µM) | 109
CC(C)(C)NS(=O)(=O)c1cncc(-c2cc(F)c3nc(N)nn3c2)c1 (10 µM) | 104
Nc1ccn([C@@H]2CS[C@H](CO)O2)c(=O)n1 [lamivudine] (10 µM) | 102
COC(=O)[C@H](CC(C)C)NC(=O)[C@@H](N)CC(C)C [leucylleucine-methyl-ester] (10 µM) | 99.5
CC(=O)SC[C@@H](C)C(=O)N1CCC[C@H]1C(=O)N[C@@H](Cc1ccccc1)C(=O)O [alacepril] (10 µM) | 108
C=C1C(=O)[C@]23[C@H](O)[C@H]1CC[C@H]2[C@@]12CO[C@]3(O)[C@@H](O)[C@@H]1C(C)(C)CC[C@@H]2O [Oridonin (Isodonol)] (0.833333 µM) | 97
COc1ccc2c(O[C@@H]3C[C@H]4C(=O)N[C@]5(C(=O)NS(=O)(=O)C6CC6)C[C@H]5/C=C\CCCCN(C)C(=O)[C@@H]4C3)cc(-c3nc(C(C)C)cs3)nc2c1C [simeprevir] (10 µM) | 88.5
Cc1cccc(C)c1NC(=O)[C@@H](C)N [tocainide] (10 µM) | 109
CC(C)NC[C@@H](C(=O)N1CCN(c2ncnc3c2[C@H](C)C[C@H]3O)CC1)c1ccc(Cl)cc1 (10 µM) | 96
NC(=O)c1nc(F)cnc1O [Favipiravir] (10 µM) | 108
